The results in this text go back to PubChem BioAssay.

A short description of experiment [1]: inhibitors of TNFa-induced NFkB p65 translocation, primary screen, imaging, HUVEC, MLSMR starter and 10KST1 sets (AID 438;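 active = inhibition above 20% together with a positive visual image hit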;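 also: compound added about 3h40 before a 20 min TNFalpha stimulation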;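 as to inhibition: signal is the nuclear over cytoplasmic p65 intensity ratio per well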). Conditions: HUVEC TNFa-induced p65 nuclear translocation; cell count: measured here: nuclei count (cytotoxicity indicator), at 2.08 µM; inhibition: at 2 µM, stronger effect = higher value, 0% TNFa-plus-vehicle, 100% no-TNFa wells.
Experiment [2] is described as follows: inhibitors of mutant huntingtin aggregation, primary screen, imaging, exon1htt(103Q)mCFP cells, high-content imaging (AID 483;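 active = visual image review flags a hit and inhibition of aggregation exceeds 20%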;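 also: compound exposure lasted 3 days before fixation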;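 as to nuclei count: percent of the per-plate median nuclei count of sample wells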). The conditions noted are these: exon1htt(103Q)mCFP cell line, aggregate imaging, at 2 µM; inhibition of aggregation: stronger effect = higher value; nuclei count: measured here: cell count, toxicity.
Experiment [3] is described as follows: inhibitors of E-selectin induction by TNFa, primary screen, imaging, HUVEC, immunofluorescence, MLSMR starter and 10KST1 sets (AID 487;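 active = visually confirmed hit in the image check and inhibition above 20%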;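 as to inhibition: signal is fraction of cell area covered by stained E-selectin grains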;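 as to nuclei count: 100% = median nuclei count of all wells on the same plate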). Conditions: HUVEC TNFalpha-induced E-selectin immunofluorescence imaging, at 2 µM; inhibition: stronger effect = higher value; nuclei count: measured here: cell number, toxicity.
In experiment [4] the target is Voltage-gated potassium channel subunit beta-2 (Rattus norvegicus) (UniProt P62483). Briefly: KvBeta enzyme negative modulators, primary screen, biochemical, NADPH fluorescence (AID 622;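 active = fluorescence slope higher than the sample average by over 3 SD, cut at about -0.22 in these data, passing the limit was not always enough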;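 also: slope of raw intensity against log time taken from 70 to 1610 s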). Conditions: recombinant KvBeta, 4-cyanobenzaldehyde reduction, at 10 µM, stronger effect = higher value.
The target is the same in experiment [5]. The experiment can be described thus: KvBeta positive modulators, primary screen, biochemical, NADPH fluorescence (AID 623;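 active = NADPH fluorescence slope more negative than the mean of all samples by about 3 SD, 99.7% confidence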;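 also: fluorescence intensity change per second fitted from 20 to 320 s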). Conditions: Recombinant KvBeta, NADPH fluorescence decrease slope, 10 min; at 10 µM; stronger effect = lower value.
Experiment [6] addresses Alpha-2C adrenergic receptor (Homo sapiens) (UniProt P18825). Briefly: modulators of alpha2C/GIRK thallium flux, primary screen, cell-based, HEK293 alpha2C/GIRK1/2 (AID 624;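 active = fluorescence slope after compound addition differing from the mean of all screened samples at 99.7% confidence, in either direction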;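 also: slope of fluorescence ratio to pre-addition baseline per second over 15 to 24 s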). Conditions: thallium flux BTC fluorescence, at 10 µM, actives lie on both sides.
Experiment [7] can be described thus: inhibitors of Sendai virus-induced IRF3 signaling, primary screen, TLR/RLR signaling modifier project, cell-based, Sendai virus stimulus, luciferase, 10K MLSCN set (AID 602276;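 active = inhibition at or above 50% at 10 µM; inactive = inhibition below 50%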;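 also: firefly luciferase from ISG56 promoter only with Renilla not read in this screen; 0% = Sendai virus plus DMSO and 100% = medium plus DMSO without virus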). Conditions: HEK293 RL24 IRF3 luciferase reporter, at 10 µM, stronger effect = higher value.
Experiment [8] can be described thus: inhibitors of poly I:C-induced TLR3 signaling, primary screen, cell-based, poly I:C stimulus, luciferase, 10K MLSCN set (AID 602277). The conditions noted are these: HEK293-TLR3 RL24 IRF3 luciferase reporter, at 10 µM, stronger effect = higher value.

Calls of active or inactive are those of the source.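 The calls were made as follows, unless noted: active = inhibition of the reporter signal at or above 50%; inactive = inhibition below 50%.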

As usually defined, the inhibition is the relative decrease from the control value, in per cent.

Alpha-2C adrenergic receptor (Homo sapiens), sequence (P18825 whole entry, looked up): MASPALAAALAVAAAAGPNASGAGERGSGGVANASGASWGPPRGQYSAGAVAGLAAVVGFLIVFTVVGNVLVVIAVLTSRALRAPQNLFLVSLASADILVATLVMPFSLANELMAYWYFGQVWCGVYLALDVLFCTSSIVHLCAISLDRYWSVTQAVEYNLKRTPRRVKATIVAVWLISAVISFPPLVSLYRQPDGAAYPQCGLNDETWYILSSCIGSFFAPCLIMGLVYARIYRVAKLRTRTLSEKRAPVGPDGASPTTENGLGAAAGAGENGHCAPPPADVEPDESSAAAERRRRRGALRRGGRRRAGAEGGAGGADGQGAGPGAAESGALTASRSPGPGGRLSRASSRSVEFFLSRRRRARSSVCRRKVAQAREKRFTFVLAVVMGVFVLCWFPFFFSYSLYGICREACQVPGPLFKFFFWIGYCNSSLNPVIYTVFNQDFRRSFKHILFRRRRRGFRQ
Voltage-gated potassium channel subunit beta-2 (Rattus norvegicus), sequence (P62483 whole entry, looked up): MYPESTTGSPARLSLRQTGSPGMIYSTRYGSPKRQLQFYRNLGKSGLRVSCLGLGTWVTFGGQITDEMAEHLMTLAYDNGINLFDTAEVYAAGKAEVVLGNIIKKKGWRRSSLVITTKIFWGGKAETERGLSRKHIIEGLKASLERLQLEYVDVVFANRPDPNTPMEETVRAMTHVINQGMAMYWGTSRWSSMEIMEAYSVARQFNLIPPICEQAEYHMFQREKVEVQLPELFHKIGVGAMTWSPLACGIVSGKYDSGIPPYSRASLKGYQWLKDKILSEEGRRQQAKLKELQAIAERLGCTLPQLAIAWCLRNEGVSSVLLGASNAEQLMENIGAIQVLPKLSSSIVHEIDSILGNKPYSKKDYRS

As for `O=C(c1ccc2nc(N3CCOCC3)sc2c1)N1CCCC1`, in experiment [1], the cell count turned out to be 708. Further, the inhibition is -11.2% (inactive) in experiment [1], -70.6% (inactive) in experiment [3], 3.55% (inactive) in experiment [7] and 3.65% (inactive) in experiment [8]. For the same compound, the inhibition of aggregation in experiment [2] is 6% (inactive). Further, the nuclei count in experiment [2] is 62.7%; in experiment [3] it was 116%. Further, in experiment [4], the fluorescence slope is -0.564 (inactive). Also, the NADPH fluorescence slope in experiment [5] is -2.7e-05 (inactive). Also, in experiment [6], the slope was 0.00689 (inactive).
As to `O=C(CSc1nnc(-c2ccco2)n1-c1ccccc1)N1CCN(C(=O)c2ccco2)CC1`, in experiment [1], the cell count was determined as 537. Besides, the inhibition is -7.8% (inactive) in experiment [1], 0.8% (inactive) in experiment [3], 11.5% (inactive) in experiment [7] and 31.2% (inactive) in experiment [8]. Besides, in experiment [2], the inhibition of aggregation was 27.8% (active). In addition, the nuclei count was found to be 59.4% in experiment [2] and 116% in experiment [3]. Moreover, in experiment [4], the fluorescence slope was -0.474 (inactive). Also, the NADPH fluorescence slope in experiment [5] was -1.7e-05 (inactive). Moreover, in experiment [6], the slope is 0.00672 (inactive).
As to `Cn1c(=O)c2c(nc(NCc3ccccc3)n2CCCc2ccccc2)n(C)c1=O`, the cell count in experiment [1] came out at 759. The inhibition in experiment [1] was -1.6% (inactive); in experiment [3] it was -77.1% (inactive); in experiment [7], 16.3% (inactive); in experiment [8], 26.8% (inactive). Further, the inhibition of aggregation in experiment [2] is 5.6% (inactive). For the same compound, the nuclei count in experiment [2] turned out to be 101%; in experiment [3], 121%. Further, the fluorescence slope in experiment [4] is -0.521 (inactive). For the same compound, in experiment [5], the NADPH fluorescence slope is -1.3e-05 (inactive). Moreover, the slope in experiment [6] is 0.00474 (inactive).
Take `CCN1CCN(c2ncnc3c2oc2nc(C)c4c(c23)CC(C)(C)OC4)CC1`: the cell count in experiment [1] was determined as 476. Further, the inhibition in experiment [1] was -2.9% (inactive); in experiment [3] it was -35.5% (inactive); in experiment [7] it was -6.53% (inactive); in experiment [8] it was 30.5% (inactive). For the same compound, the inhibition of aggregation in experiment [2] is 0.7% (inactive). In addition, the nuclei count turned out to be 102% in experiment [2] and 116% in experiment [3]. The fluorescence slope in experiment [4] is -0.472 (inactive). In addition, the NADPH fluorescence slope in experiment [5] was -2.5e-05 (inactive). Besides, in experiment [6], the slope is 0.00388 (inactive).
Take `COC(=O)c1sc(N)c(C(=O)OC)c1CSc1nc2sc3c(c2c(=O)n1C)CCC3`: in experiment [1], the cell count is 428. Further, the inhibition in experiment [1] was 14.1% (inactive); in experiment [3], 2.9% (inactive); in experiment [7], -6.85% (inactive); in experiment [8], 15% (inactive). Besides, the inhibition of aggregation in experiment [2] is -20% (inactive). The nuclei count in experiment [2] worked out at 104%; in experiment [3], 111%. The fluorescence slope in experiment [4] was -0.524 (inactive). Further, the NADPH fluorescence slope in experiment [5] is -6.8e-06 (inactive). Also, the slope in experiment [6] is 0.00788 (inactive).
On to `Cc1ccc2cc(CCNC(=O)C(C)C)c(=O)[nH]c2c1C`, for which the cell count in experiment [1] came to 640. Further, the inhibition in experiment [1] was 1.9% (inactive); in experiment [3] it was -60.4% (inactive); in experiment [7] it was -6.46% (inactive); in experiment [8], -5.17% (inactive). The inhibition of aggregation in experiment [2] is 8.6% (inactive). Besides, the nuclei count in experiment [2] stood at 57.4%; in experiment [3] it was 125%. Also, in experiment [4], the fluorescence slope was -0.57 (inactive). The NADPH fluorescence slope in experiment [5] was -2.3e-05 (inactive). In addition, the slope in experiment [6] is 0.00565 (inactive).
Turning to `c1ccc(-c2cnc(CSc3ncnc4sccc34)o2)cc1`, the cell count in experiment [1] was 308. Further, the inhibition is 2.9% (inactive) in experiment [1], -7.2% (inactive) in experiment [3], -9.6% (inactive) in experiment [7] and -51.1% (inactive) in experiment [8]. Further, the inhibition of aggregation in experiment [2] was 27.8% (inactive). Besides, the nuclei count in experiment [2] turned out to be 86.4%; in experiment [3], 109%. For the same compound, the fluorescence slope in experiment [4] is -0.272 (inactive). Further, the NADPH fluorescence slope in experiment [5] was -1.7e-05 (inactive). Besides, the slope in experiment [6] was 0.00879 (inactive).
For `CCn1cc(C2Nc3ccccc3C(=O)N2O)c(C)n1` (centres undefined), in experiment [1], the cell count was determined as 428. Also, the inhibition in experiment [1] was 8.8% (inactive); in experiment [3], -66.4% (inactive); in experiment [7] it was -41.1% (inactive); in experiment [8], -70.4% (inactive). For the same compound, in experiment [2], the inhibition of aggregation was -27.6% (inactive). Also, the nuclei count in experiment [2] turned out to be 112%; in experiment [3], 104%. Also, the fluorescence slope in experiment [4] was -0.301 (inactive). The NADPH fluorescence slope in experiment [5] is -4.1e-05 (inactive). Also, the slope in experiment [6] was 0.0057 (inactive).
In the case of `COc1ccc(NC(=O)CN2CCCCC2)cc1`, the cell count in experiment [1] is 494. Further, the inhibition in experiment [1] was -1.5% (inactive); in experiment [3], -23.4% (inactive); in experiment [7], 3.07% (inactive); in experiment [8], 11.2% (inactive). Also, in experiment [2], the inhibition of aggregation is 5.5% (inactive). Also, the nuclei count in experiment [2] stood at 110%; in experiment [3], 121%. In addition, the fluorescence slope in experiment [4] was -0.414 (inactive). Besides, the NADPH fluorescence slope in experiment [5] was -2.7e-05 (inactive). Also, the slope in experiment [6] is 0.00355 (inactive).
As for `O=C(CN1CCN(c2nc(-c3ccc(F)cc3)cs2)CC1)NCc1ccc2c(c1)OCO2`, the cell count in experiment [1] was 491. For the same compound, the inhibition is 9.9% (inactive) in experiment [1], -34.5% (inactive) in experiment [3], 16.7% (inactive) in experiment [7] and 17.8% (inactive) in experiment [8]. In addition, the inhibition of aggregation in experiment [2] is 5.2% (inactive). The values for the nuclei count in experiment [2] and in experiment [3] were 108% and 107%, respectively. In addition, the fluorescence slope in experiment [4] is -0.582 (inactive). The NADPH fluorescence slope in experiment [5] was -2.2e-05 (inactive). Also, in experiment [6], the slope was 0.00522 (inactive).
Take `O=C(Nc1cccc(Cl)c1)N1CCN(Cc2ccccc2)CC1`: in experiment [1], the cell count stood at 652. The inhibition in experiment [1] is 1.3% (inactive); in experiment [3] it was -40% (inactive); in experiment [7], -35.1% (inactive); in experiment [8] it was -81.7% (inactive). In experiment [2], the inhibition of aggregation was -6.8% (inactive). Besides, the nuclei count is 99.5% in experiment [2] and 106% in experiment [3]. Also, the fluorescence slope in experiment [4] was -0.529 (inactive). The NADPH fluorescence slope in experiment [5] is -3.3e-05 (inactive). In addition, in experiment [6], the slope was 0.00631 (inactive).
As for `Cc1ccc(C(=O)N2CCCC(c3nc4c(nnn4Cc4ccccc4)c(=O)[nH]3)C2)cc1` (centres undefined), in experiment [1], the cell count is 671. Also, the inhibition in experiment [1] is -6.5% (inactive); in experiment [3] it was -44.4% (inactive); in experiment [7], 13.8% (inactive); in experiment [8], 21.2% (inactive). For the same compound, the inhibition of aggregation in experiment [2] is -2.8% (inactive). In addition, the results for the nuclei count in experiment [2] and in experiment [3] were 118% and 104%, respectively. Moreover, the fluorescence slope in experiment [4] was -0.38 (inactive). Further, the NADPH fluorescence slope in experiment [5] was -5.9e-05 (inactive). The slope in experiment [6] was 0.00676 (inactive).
Take `Cc1ccc(N=Cc2ccc(O)cc2O)cc1F`: the cell count in experiment [1] was 334. The inhibition in experiment [1] was -13.8% (inactive); in experiment [3], -98.5% (inactive); in experiment [7], 13% (inactive); in experiment [8] it was 23.4% (inactive). The inhibition of aggregation in experiment [2] is 0.1% (inactive). The nuclei count in experiment [2] is 113%; in experiment [3] it was 107%. For the same compound, the fluorescence slope in experiment [4] was -0.395 (inactive). Moreover, in experiment [5], the NADPH fluorescence slope was -0.000134 (inactive). Moreover, in experiment [6], the slope is 0.00518 (inactive).
`CCc1nc(N)c(C#N)c(-c2ccc(OC)c(OC)c2)c1C`: in experiment [1], the cell count was 628. Moreover, the inhibition in experiment [1] was -4.4% (inactive); in experiment [3] it was -37% (inactive); in experiment [7], 16.9% (inactive); in experiment [8] it was 21.8% (inactive). Further, in experiment [2], the inhibition of aggregation was -13.8% (inactive). In addition, the nuclei count was 98.5% in experiment [2] and 111% in experiment [3]. In addition, in experiment [4], the fluorescence slope is -0.384 (inactive). Besides, in experiment [5], the NADPH fluorescence slope is 1e-05 (inactive). In addition, the slope in experiment [6] is 0.00633 (inactive).
